{
  "source": "PubChem BioAssay AID1851",
  "about": "(National Center for Advancing Translational Sciences (NCATS), 2009)",
  "note": "“And” between values parts separate entries of the source, which are not always exact repeats. Identical values can stand only once. In all, about 16,000 compounds went through this assay and about 5,800 (36%) were called active. Inconclusive results (about 23%) are left out. The list shows a part of the results. A number with no mark means an inactive call. Calls follow the shape of the dose curve; as a rule, active = well fitted curve in the direction sought with a large enough effect; inconclusive = small, poorly fitted or top-dose-only effect, or effect the other way; inactive = no such curve, though single readings can be large or run the other way. % is scaled to controls: 0 for no effect and ±100 for the full control effect.",
  "data": [
    {"molecular_target": "Cytochrome P450 2C19 (Homo sapiens) (UniProt P33261)", "sequence (P33261 whole entry, looked up)": "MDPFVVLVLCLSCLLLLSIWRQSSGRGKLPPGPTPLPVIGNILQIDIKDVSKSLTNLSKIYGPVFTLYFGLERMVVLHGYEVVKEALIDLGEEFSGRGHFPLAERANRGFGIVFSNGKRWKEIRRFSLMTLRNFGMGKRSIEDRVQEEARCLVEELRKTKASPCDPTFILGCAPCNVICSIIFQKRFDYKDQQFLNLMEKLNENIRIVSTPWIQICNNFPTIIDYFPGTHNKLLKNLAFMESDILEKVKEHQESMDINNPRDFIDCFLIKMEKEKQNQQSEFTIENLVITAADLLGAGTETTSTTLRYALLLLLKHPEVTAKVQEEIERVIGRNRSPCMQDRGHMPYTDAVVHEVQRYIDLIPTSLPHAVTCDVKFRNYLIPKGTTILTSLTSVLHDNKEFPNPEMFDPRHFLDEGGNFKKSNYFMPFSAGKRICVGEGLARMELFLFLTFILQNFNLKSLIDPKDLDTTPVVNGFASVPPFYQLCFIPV", "assay": "Cytochrome panel assay with activity outcomes", "details": "recombinant CYP, pro-luciferin dealkylation, luminescence, p450-cyp2c19; series mostly up to 57.1 µM; activity, negative = inhibition: at the top concentration", "values": [
      {"smiles": "CN(C(=O)CC(NC(=O)c1ccccc1)(c1ccccc1)c1ccccc1)c1ccccc1", "AC50": "11.2 µM (active)"},
      {"smiles": "Cc1cccc(C)c1-n1c(SCC(=O)NCc2ccco2)nc2ccccc2c1=O", "AC50": "4.47 µM (active)"},
      {"smiles": "CCN1C(=O)[C@H]2[C@H]3[C@H](O)[C@H](O)C/C(=N/OCC[C@H]4C=C[C@H](OC(C)=O)[C@@H](COC(C)=O)O4)[C@@H]3CC[C@@H]2C1=O", "activity, negative = inhibition": "0.181% [at 11.4 µM]"},
      {"smiles": "O=C(c1cnn(-c2ccccc2)c1)c1ccc2ccccc2c1O", "AC50": "5.62 µM (active)"},
      {"smiles": "CN(C)c1ncc2ncc(=O)n(C)c2n1", "activity, negative = inhibition": "-19.2%"},
      {"smiles": "C=CCNC(=O)c1csc(-c2ccccc2)n1", "AC50": "10 µM (active)"},
      {"smiles": "COC(=O)C1Cc2c([nH]c3ccccc23)CN1", "note": "(stereo not given)", "AC50": "3.98 µM (active)"},
      {"smiles": "CO[C@@H]1COC(=O)CC=C[C@@H](C)[C@@H]2C=C[C@H](O)[C@@H](COC(=O)[C@H](C)NC(=O)CC=C[C@H]1C)O2", "activity, negative = inhibition": "-12.2% [at 11.4 µM]"},
      {"smiles": "CCOc1ccc(-c2nnc(-c3ccncc3)o2)cc1", "AC50": "0.112 µM (active)"},
      {"smiles": "Cn1nc(-c2ccc(N3CCOCC3)c(NS(=O)(=O)c3ccc(Cl)cc3)c2)c2ccccc2c1=O", "AC50": "0.708 µM (active)"},
      {"smiles": "CCOC(=O)N/N=C1/C[C@@H](O)[C@@H](O)[C@@H]2[C@@H]3C(=O)N(C(C)(C)C)C(=O)[C@H]3CC[C@@H]12", "activity, negative = inhibition": "-19.4% [at 11.4 µM]"},
      {"smiles": "c1ncc(-c2ccc3c(c2)OCO3)c(NCCc2cnc[nH]2)n1", "AC50": "0.0398 µM (active)"},
      {"smiles": "O=c1c(-c2cccs2)nc2cnc(Nc3ccccc3)nc2n1C[C@H]1CCCO1", "activity, negative = inhibition": "-17.3%"},
      {"smiles": "CCOC(=O)c1cc2sc(C)cc2n1CCCN1C(=O)c2ccccc2C1=O", "AC50": "3.98 µM (active)"},
      {"smiles": "FC(F)(F)c1ccccc1-c1nc(NCc2cccnc2)c2ccccc2n1", "AC50": "3.98 µM (active)"},
      {"smiles": "CO[C@@H]1COC(=O)C/C=C\\[C@@H](C)[C@@H]2C=C[C@H](O)[C@@H](COC(=O)CCC[C@H]1C)O2", "activity, negative = inhibition": "-8.99% [at 11.4 µM]"},
      {"smiles": "COc1cccc(Cn2c(=O)c(-c3cn(C)c4ccccc34)nc3cnc(N4CCOCC4)nc32)c1", "activity, negative = inhibition": "-44.4%"},
      {"smiles": "Cc1ccc(S(=O)(=O)N[C@H](C(=O)O)C(C)C)cc1", "activity, negative = inhibition": "4% [at 11.4 µM]"},
      {"smiles": "Cc1ccc(Cn2cccc(NC(=O)NC3CCCCC3)c2=O)cc1", "AC50": "14.1 µM (active)"},
      {"smiles": "CCNc1ncc2ncc(=O)n(C3CC3)c2n1", "activity, negative = inhibition": "-16.6%"},
      {"smiles": "O=S(=O)(c1ccccc1)N1CCC2(CC1)CN(C(c1ccccc1)c1ccccc1)C2", "activity, negative = inhibition": "-6.26%"},
      {"smiles": "COc1cccc(Cn2c(=O)c(-c3cccs3)nc3cncnc32)c1", "AC50": "5.01 µM (active)"},
      {"smiles": "CC(=O)OCC(=O)[C@@]1(O)CC[C@@H]2[C@H]3CCC4=CC(=O)C=C[C@]4(C)[C@]3(F)[C@@H](O)C[C@@]21C", "activity, negative = inhibition": "-2.19% [at 25.6 µM]"},
      {"smiles": "Cc1ccc(OCC(=O)NNC(=O)c2cc3ccccc3o2)cc1", "activity, negative = inhibition": "-12.6%"},
      {"smiles": "COc1cccc(Cn2c(=O)c(-c3cccs3)nc3cnc(N4CCN(C)CC4)nc32)c1", "activity, negative = inhibition": "-17.6%"},
      {"smiles": "Cc1ccc(S(=O)(=O)CC(O)CN2CCCC2=O)cc1", "note": "(stereo not given)", "AC50": "10 µM (active)"},
      {"smiles": "Cc1cc(NC(=O)CSc2n[nH]c(-c3cccs3)n2)no1", "AC50": "14.1 µM (active)"},
      {"smiles": "COc1cccc(OC)c1OCCCCN1CCCC1", "activity, negative = inhibition": "-25.6%"},
      {"smiles": "Cc1cc(C)n(C(=O)c2cc3ccccc3c(=O)o2)n1", "AC50": "1.58 µM (active)"},
      {"smiles": "CC(C)N(CCC(=O)c1ccc2ccccc2c1)Cc1ccccc1", "activity, negative = inhibition": "4.32%"},
      {"smiles": "C#CCCCO/N=C1/C[C@@H](O)[C@@H](O)[C@@H]2[C@@H]3C(=O)N([C@@H](C)c4ccccc4)C(=O)[C@H]3CC[C@H]12", "activity, negative = inhibition": "-27.2% [at 11.4 µM]"},
      {"smiles": "O=C(NNS(=O)(=O)c1ccc(Cl)cc1)C1CCN(Cc2ccccc2)CC1", "activity, negative = inhibition": "-6.45%"},
      {"smiles": "COc1ccc(C(=O)N2CCC[C@@]3(CCN(CC(C)C)C3)C2)cc1", "activity, negative = inhibition": "6.79%"},
      {"smiles": "COc1ncc2nc(-c3cc(F)cc(F)c3)c(=O)n(-c3ccccc3)c2n1", "activity, negative = inhibition": "-6.54%"},
      {"smiles": "COc1ccc(N2C(=O)CSC2c2cccc(F)c2)c(OC)c1", "note": "(stereo not given)", "AC50": "11.2 µM (active)"},
      {"smiles": "NS(=O)(=O)Cc1noc2ccccc12", "activity, negative = inhibition": "-11.9%"},
      {"smiles": "Cc1ncc(N=Nc2ccccc2Cl)c(-c2ccccc2)n1", "AC50": "14.1 µM (active)"},
      {"smiles": "CCOC(=O)C1C(=O)C=C(/C=C/c2ccccc2)CC1c1ccc(Cl)cc1", "note": "(stereo not given)", "AC50": "8.91 µM (active)"},
      {"smiles": "O=C1C2=CC[C@H]3C(=O)N(c4cccc(Oc5ccccc5)c4)C(=O)[C@@H]3[C@@H]2[C@H](O)[C@@H]2O[C@H]12", "activity, negative = inhibition": "2.5% [at 11.4 µM]"},
      {"smiles": "O=C(Nc1cccc(F)c1)N1CCCC2(CCNCC2)C1", "activity, negative = inhibition": "9.79%"},
      {"smiles": "O=C(c1cc(C(F)(F)F)cc(C(F)(F)F)c1)N1CCC[C@@]2(CCN(Cc3ccccc3)C2)C1", "activity, negative = inhibition": "-36%"},
      {"smiles": "N=C(N)SCCSC(=N)N", "activity, negative = inhibition": "2.37% [at 11.4 µM]"},
      {"smiles": "COCCn1c(=O)cnc2cnc(Nc3ccccc3)nc21", "activity, negative = inhibition": "-14.5%"},
      {"smiles": "CC(=O)Nc1cc(S(=O)(=O)Nc2ccccc2)c(C)cc1C", "AC50": "25.1 µM (active)"},
      {"smiles": "COc1ccccc1NC(=O)C1=C(C)Nc2nc(-c3ccc(N(C)C)cc3)nn2C1c1ccncc1", "note": "(stereo not given)", "AC50": "14.1 µM (active)"},
      {"smiles": "Cc1cccc2cc(CN(Cc3ccccc3)C(=O)c3cccc(F)c3)c(Cl)nc12", "AC50": "2.82 µM (active)"},
      {"smiles": "COCCNC(=O)Cn1cnc2ccc(S(=O)(=O)N3CCC(C)CC3)cc2c1=O", "activity, negative = inhibition": "-16.1%"},
      {"smiles": "Cc1cccc(OCCn2c(-c3ccco3)nc3ccccc32)c1", "AC50": "1.58 µM (active)"},
      {"smiles": "C[N+](C)(C)CCCCCNCC12CC3CC(CC(C3)C1)C2", "activity, negative = inhibition": "-35%"},
      {"smiles": "S=C(NCc1ccco1)N1CCN(Cc2ccco2)CC1", "AC50": "15.8 µM (active)"},
      {"smiles": "O=C(O)c1cc(N=Cc2ccccc2O)cc(C(=O)O)c1", "activity, negative = inhibition": "8.41% [at 11.4 µM]"},
      {"smiles": "C[C@@H](C(=O)O)c1ccc(C(=O)c2ccccc2)s1", "AC50": "3.98 µM (active)"},
      {"smiles": "CC(NC(=O)OCc1ccccc1)C(=O)NCC1CCCO1", "note": "(stereo not given)", "activity, negative = inhibition": "-22.3%"},
      {"smiles": "CC(=O)OCC(=O)[C@@]1(OC(C)=O)[C@H](C)C[C@H]2[C@@H]3C[C@H](F)C4=CC(=O)C=C[C@@]4(C)[C@]3(F)[C@H](O)C[C@@]21C", "activity, negative = inhibition": "-34.6% [at 25.6 µM]"},
      {"smiles": "OCCNc1nc2ccccc2[nH]1", "AC50": "inactive"},
      {"smiles": "O=C1C[C@@H](O)[C@@H](O)[C@H]2[C@@H]3C(=O)N(c4cccc(Oc5ccccc5)c4)C(=O)[C@@H]3CC[C@H]12", "activity, negative = inhibition": "5.15% [at 11.4 µM] and -20.4% [at 11.4 µM]"},
      {"smiles": "O=C1CN(c2nc(-c3ccccc3)c3cc(Br)ccc3n2)c2ccccc2N1", "activity, negative = inhibition": "-16.6%"},
      {"smiles": "Cc1noc(NS(=O)(=O)c2ccc(NC(=O)c3ccc(Br)o3)cc2)c1C", "activity, negative = inhibition": "-25.5%"},
      {"smiles": "CCN1C(=O)[C@H]2[C@H]3[C@H](O)[C@H](O)C/C(=N/O[C@@H](C)c4cn([C@H](CO)Cc5ccccc5)nn4)[C@@H]3CC[C@@H]2C1=O", "activity, negative = inhibition": "4.85% [at 11.4 µM] and 16% [at 11.4 µM]"},
      {"smiles": "COc1ccc(-n2c(=S)[nH]c3cc(C(=O)NCCCN4CCCC4=O)ccc3c2=O)cc1", "AC50": "39.8 µM (active)"}
    ]}
  ]
}
